# In PubChem BioAssay (Tox21):
# Records with an inconclusive call do not appear. A call without a number means that no potency is given here. Calls of active or inactive are those of the source. Unless noted, the call rests on the fitted dose curve; in most records, active means well fitted cell-killing curve with a large enough effect in the repeat runs; inconclusive means weak or mixed curves, or effect the other way; inactive means no such curve, though single readings can be large or run the other way.
# Molecular target: Bile acid receptor (Homo sapiens) (UniProt Q96RI1)
# Sequence (Q96RI1 whole entry, looked up): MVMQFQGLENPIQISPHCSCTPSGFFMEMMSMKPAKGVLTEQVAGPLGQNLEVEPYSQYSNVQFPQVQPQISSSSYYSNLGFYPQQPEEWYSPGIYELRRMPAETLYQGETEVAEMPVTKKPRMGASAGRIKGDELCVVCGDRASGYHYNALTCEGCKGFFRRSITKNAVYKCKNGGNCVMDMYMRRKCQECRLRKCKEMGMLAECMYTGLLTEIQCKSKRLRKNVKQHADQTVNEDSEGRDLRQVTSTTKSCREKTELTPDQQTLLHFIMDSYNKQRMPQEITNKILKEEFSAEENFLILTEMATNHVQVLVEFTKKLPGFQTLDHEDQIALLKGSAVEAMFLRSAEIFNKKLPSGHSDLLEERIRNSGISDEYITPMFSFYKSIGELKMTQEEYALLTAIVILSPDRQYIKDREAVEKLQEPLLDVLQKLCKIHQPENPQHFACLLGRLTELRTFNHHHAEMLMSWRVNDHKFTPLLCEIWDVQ
# Experiment: qHTS assay to identify small molecule antagonists of the farnesoid-X-receptor (FXR) signaling pathway (AID 743217; active means well fitted inhibition curve with a large enough effect in the signal ratio in the repeat runs, not every such curve was filed as active; the % refers to the signal ratio)
# Details: HEK293T FXR-UAS-bla, beta-lactamase ratio, CDCA-stimulated, 16 h; series mostly up to 62.6 µM
# In short: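 FRET fluorescence after 2 h room-temperature LiveBLAzer loading gives the readout. Prior step: FXR-bla HEK 293T cells, seeded and incubated 5 h, received test compounds plus 50 uM final CDCA for 16 h at 37 °C.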
row,Structure (SMILES),Potency
1,CCOc1cccc(-n2cc(C(=O)N3CCN(c4cc(C(=O)O)c5ccccc5c4)CC3)nc2-c2ccc(C)cc2)c1,inactive
2,C[C@@H](O)[C@H]1C(=O)N2C(C(=O)O)=C([C@H]3CCCO3)S[C@H]12,inactive
3,CC(C)Nc1cccnc1N1CCN(C(=O)c2cc3cc(NS(C)(=O)=O)ccc3[nH]2)CC1,inactive
4,Cc1cccc(O)c1N,inactive

# Tested on: not listed separately
# Experiment: qHTS assay to identify small molecule agonists of the farnesoid-X-receptor (FXR) signaling pathway - cell viability counter screen (AID 743218); further: nearly all actives have a fitted effect of over 45% in size; further: potency means the concentration at half of the fitted maximal effect
# Details: FXR-bla HEK293T viability, CellTiter-Glo luminescence, 16 h; series mostly up to 62.6 µM
# In short: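 Readout: CellTiter-Glo luminescence, 30 min RT, multiplexed after the FXR-bla FRET reading. HEK 293T FXR-UAS-bla cells received compound 5 h post-plating and were incubated 16 h at 37 C.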
row,Structure (SMILES),Potency
1,C[C@@H]1CN(CCCn2c3ccccc3c3ccccc32)C[C@H](C)N1,15 µM (active)
2,CC(C)COCC(CN(Cc1ccccc1)c1ccccc1)N1CCCC1 (centres undefined),33.5 µM (active)
3,CCOc1cccc(-n2cc(C(=O)N3CCN(c4cc(C(=O)O)c5ccccc5c4)CC3)nc2-c2ccc(C)cc2)c1,46.7 µM (active)
4,C1C[C@@H]2[C@H]3CC[C@H](C3)[C@@H]2C1,inactive
5,CC1=Nc2ccc3ccccc3c2C1(C)C,inactive
6,C=CC(=O)OCC1CC2CC1C1CCC(COC(=O)C=C)C21 (centres undefined),inactive
7,O=C1NCCN1CCO,inactive
8,CN1CCCC(n2nc(Cc3ccc(Cl)cc3)c3ccccc3c2=O)CC1 (centres undefined),21.1 µM (active)
9,O=C1c2ccccc2C(=O)C1(O)O,inactive
10,O=C(O)CCC(=O)C(=O)O,inactive
11,CC(C)=CCC1C(=O)N(c2ccccc2)N(c2ccccc2)C1=O,inactive
12,CCCCCCCCCCC(=O)O,inactive
13,Cc1[nH]cnc1CN1CCc2c(c3ccccc3n2C)C1=O,inactive
14,CC1(C)S[C@@H]2[C@H](NC(=O)C(c3ccccc3)S(=O)(=O)O)C(=O)N2[C@H]1C(=O)O (some centres undefined),inactive
15,O=C1c2ccccc2C(=O)C1c1ccc(Br)cc1,inactive
